# ALR inh = inhibitors of human ALR sulfhydryl oxidase, primary screen, biochemical, H2O2 detection, HRP-luminol luminescence, single point. inhibition, % (concentration not given with the values). FAD-linked sulfhydryl oxidase ALR (Homo sapiens), P55789. AID 485317, 2010. 290,000 compounds, 3.8% hits. purified ALR, DTT oxidation;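 active means mean replicate inhibition above about 79%, with every replicate also reaching it, limit read from the data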
# Target sequence (P55789 whole entry, looked up): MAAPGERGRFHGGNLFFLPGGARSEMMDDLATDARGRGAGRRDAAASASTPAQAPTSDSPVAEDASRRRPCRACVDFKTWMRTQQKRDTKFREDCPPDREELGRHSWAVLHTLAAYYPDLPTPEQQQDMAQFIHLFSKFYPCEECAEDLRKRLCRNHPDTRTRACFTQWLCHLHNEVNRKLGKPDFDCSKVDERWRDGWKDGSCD
# APOBEC3A inh = APOBEC3A ssDNA deaminase inhibitors, primary screen, selectivity assay for APOBEC3G inhibitor project, biochemical, FAM/TAMRA oligo cleavage fluorescence; DNA dC->dU-editing enzyme APOBEC-3A (Homo sapiens), P31941; recombinant A3A, FAM/TAMRA ssDNA deamination fluorescence; inhibition, % at 20 µM; 330,000 compounds, 0.41% hits; AID 493011, 2011;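 active means at least 40% inhibition at 20 µM here, with at most 30% in a related deaminase screen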
# Target sequence (P31941 whole entry, looked up): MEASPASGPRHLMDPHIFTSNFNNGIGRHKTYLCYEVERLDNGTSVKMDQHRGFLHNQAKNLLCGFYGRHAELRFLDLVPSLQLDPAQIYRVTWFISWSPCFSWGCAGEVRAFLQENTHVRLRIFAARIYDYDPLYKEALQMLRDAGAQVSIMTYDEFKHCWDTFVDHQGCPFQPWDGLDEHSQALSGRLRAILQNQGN
# APOBEC3G inh = APOBEC3G DNA deaminase inhibitors, primary screen, biochemical, fluorescence, single-stranded DNA substrate, uHTS; recombinant A3G, ssDNA deamination FAM/TAMRA fluorescence; 330,000 compounds, 0.28% hits; inhibition, % at 20 µM;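 active means inhibition of at least 40% at 20 µM, with no more than 30% in the related APOBEC3A deaminase screen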
# PfM18AAP inh = PfM18AAP inhibitors, malaria aminopeptidase, primary screen, biochemical, QFRET, recombinant enzyme; M18 aspartyl aminopeptidase (Plasmodium falciparum 3D7); AID 1822, 2009; H-Glu-NHMec fluorogenic cleavage; 290,000 compounds, 1.2% hits; inhibition, % at 7.35 µM;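 active means inhibition above the campaign mean inhibition over all tested compounds plus 3 SD, cut at about 28% in these data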
# Yeast superoxide = reduction of superoxide in aged yeast, primary screen, HTS; S. cerevisiae aged cells, superoxide DHE fluorescence; hits give low values; superoxide response (% of plate mean), % at 10 µM; 330,000 compounds, 0.18% hits;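 active means superoxide response under a set limit, about three screen SD below normal, cut at about 65% in these data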;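 further: yeast aged for seven days with compound at 30 °C before DHE staining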
# CendR NRP1 mod = modulators of CendR peptide binding to NRP-1, primary screen, biochemical, fluorescence polarization, uHTS | FAM-RPARPAR peptide binding to NRP-1 | inhibition, % at 25 µM | 360,000 compounds, 0.85% hits;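 active means inhibition or corrected inhibition above about 18%, plus a signal ratio from 0.5 to 1.5, limit read from the data, passing the limit was not always enough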
# CR mimetic CP = superoxide lowering in aged yeast cells, confirmation, cherry picked compounds; AID 434994, 2010; superoxide response (% of plate), % at 10 µM; shares compounds with Yeast superoxide; 850 compounds, 1% hits; S. cerevisiae aging, superoxide DHE fluorescence; hits give low values;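 active means superoxide signal below 65% of the plate average of sample wells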;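 further: cells aged with compound for 7 days at 30 degrees C before staining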
# DHE fluor count = DHE quenching or ROS scavenging interference in aged yeast, artefact control for yeast caloric restriction mimetic project, S. cerevisiae BY4741, flow cytometry; AID 435000, 2010; fluorescence response, % at 10 µM; DHE fluorescence; hits give low values; shares compounds with Yeast superoxide; 850 tested, under 10 active;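 active means fluorescence response below 15%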;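 further: lower means stronger quenching of DHE signal or ROS scavenging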
# Numbers stand for hits; . = inactive; / = no result shown. Only some compounds are listed: those with a hit (about 5.2% of all), similar ones and a draw of the others.
SMILES,ALR inh,APOBEC3A inh,APOBEC3G inh,PfM18AAP inh,Yeast superoxide,CendR NRP1 mod,CR mimetic CP,DHE fluor count
O=C(NC1CCCCCCC1)c1cc([N+](=O)[O-])ccc1Cl,.,.,.,.,63,.,.,.
CC(C)c1ccc(/C=C/C(=O)NC(=S)Nc2ccc(CN3CCOCC3)cc2)cc1,.,.,.,.,61,.,.,.
CCOc1ccccc1NC(=O)COC(=O)C(CC(C)C)N1C(=O)C2CC=CCC2C1=O (stereo not given),.,.,.,.,65,.,.,.
O=C(c1ccc(Cl)cc1)N1CCN(c2ccc(F)cc2)CC1,.,.,.,.,.,.,.,.
Cc1cc(C)cc(NC(=O)N2CCNC(=O)C2CC(=O)Nc2cc(Cl)ccc2Cl)c1 (stereo not given),.,.,.,.,64,.,.,.
COc1ccc(CC(=O)Nc2cc(S(=O)(=O)N3CCOCC3)ccc2N2CCCC2)cc1OC,.,.,.,/,.,.,.,.
CCC(=O)c1ccc(N2CCN(C(=O)c3ccccc3)CC2)c(F)c1,/,.,.,.,.,.,.,.
COc1ccc(/C=N/NC(=O)C(=O)N2CCCC2)cc1,.,.,.,.,.,.,/,/
CCOC(=O)N1CCN(C(=O)N2CCOCC2)CC1,.,.,.,.,.,.,/,/
O=C(CC1c2ccccc2Oc2ccccc21)Nc1ccccc1F,.,.,.,.,.,.,/,/
Cc1cc(NC(=S)N(Cc2ccc(Cl)cc2)Cc2ccc(C(=O)O)cc2)ccc1Cl,.,.,.,.,.,.,/,/
COc1ccc(OC)c(-n2nnnc2SCC(=O)NCCc2ccccc2)c1,.,.,.,.,53,.,.,.
CCCCn1nc(NC(=O)c2cccs2)c2cc3ccccc3nc21,.,.,.,.,65,.,.,.
CCOc1ccc(S(=O)(=O)N2CCCC(C(=O)Nc3ccccc3)C2)cc1 (stereo not given),.,.,.,.,.,.,/,/
COc1cccc(-c2c(NC(=O)c3ccco3)oc3ccccc3c2=O)c1,.,.,.,.,.,.,/,/
O=C(c1ccccc1)N1CCN(c2ccccc2F)CC1,/,.,.,.,.,.,.,.
O=C(c1cccc(F)c1)N1CCN(c2cccc(Cl)c2)CC1,/,.,.,.,.,.,.,.
CC1CCC(NC(=O)C(NS(=O)(=O)c2ccc(Br)cc2)C(C)C)CC1 (stereo not given),/,/,/,/,/,.,/,/
NC(=O)c1ccccc1NS(=O)(=O)c1ccccc1,.,.,.,.,.,.,.,.
Cc1ccccc1NC(=O)CSc1nnnn1C,.,.,.,.,60,.,.,.
Cc1ccccc1N1CCN(C2=NC(=O)/C(=C\c3cccs3)S2)CC1,.,.,.,.,.,.,/,/
Cc1csc(Nc2ccccc2C(F)(F)F)n1,.,.,.,.,64,.,.,.
CCN(CC)Cc1cc(NC2=NS(=O)(=O)c3ccccc32)ccc1OC(=O)c1ccccc1,.,.,.,.,63,.,.,.
O=C1CC(=C2c3ccccc3-c3ccccc32)C(=O)N1CCCCN1CCN(c2ccccc2)CC1,.,.,.,.,15,.,.,.
COC(=O)Cc1ccc(NC(=S)NCCCN2CCOCC2)cc1,.,.,.,.,.,.,/,/
